{"source": "PubChem BioAssay (Tox21)", "note": "Inconclusive results are not listed. A call without a number means that no potency is given here. Unmarked numbers belong to inactive results. Active and inactive are the calls of the source. The call rests on the fitted dose curve; in most records, active means well fitted cell-killing curve with a large enough effect in the repeat runs; inconclusive means weak or mixed curves, or effect the other way; inactive means flat fitted curve, though single readings scatter. Potency means the concentration at half of the fitted maximal effect.", "data": [{"assay": "Caspase-3/7 induction in HepG2 cells by small molecules, qHTS cell viability counter screen (AID 1346981); further: nearly all actives have a fitted effect of over 30% in size", "conditions": "CellTiter-Fluor fluorescence, 17 h; series mostly up to 92.4 µM", "from_the_text": "U.S. Tox21 Program National Center for Advancing Translational Sciences [NCATS] NIH Chemical Genomics Center [NCGC] U.S. Environmental Protection Agency [EPA] National Institutes of Environmental Health Sciences [NIEHS] National Toxicology Program [NTP] U.S. Food and Drug Administration [FDA] Tox21 Assay Overview: Apoptosis is a process of programmed cell death and plays a central role in the development of multicellular organisms. It is a highly regulated process and induces cell death by activating caspases, which are the members of cysteine aspartic acid-specific protease (caspase) family. Caspases involved in apoptosis are classified by their mechanism of action as initiator caspases (caspase-2, -8, -9 and -10) and executioner caspases (caspase-3, -6, and -7). Inhibition of apoptosis results in number of cancers, autoimmune diseases, inflammatory diseases and viral infection. To identify small molecule compounds that induce apoptosis, a homogeneous, luminescent Caspase-Glo 3/7 assay was used. Wild type HepG2 cells were used to screen Tox21 libraries for identifying caspase-3/7 activity inducers. Also cytotoxicity of the compounds was tested in parallel by measuring the cell viability using CellTiter-Fluor assay system in the same wells.\nTox21 Assay Protocol Summary: HepG2 cells were dispensed at 2,000 per well in 5uL of culture medium into white solid bottom 1536-well plates (Corning Life Sciences, Corning, NY) using a Multidrop Combi (Thermo Scientific, Waltham, MA) dispenser. The assay plates were incubated at 37 C and 5% CO2 for 5hr, and then 23nL of compounds dissolved in DMSO and positive control were transferred using a Pintool station ([…], San Diego, CA). The assay plates were incubated at 37C and 5% CO2 for 17hr. For cytotoxicity read, after 16hr incubation at 37C, 1uL CellTiter-Fluor reagent (Promega Corporation, Madison, WI) was added to each well of the assay plates using Flying Reagent Dispenser (FRD, Aurora Discovery, San Diego, CA). After 1hr incubation at 37C and 5% CO2, the fluorescence signal was quantified using a ViewLux plate reader (PerkinElmer, Shelton, CT).", "values": [{"compound": "O=[N+]([O-])C(Br)Br", "Potency": "inactive"}, {"compound": "CC1CN1", "note": "(stereo not given)", "Potency": "inactive"}, {"compound": "O=S1(=O)OCC2C(CO1)C1(Cl)C(Cl)=C(Cl)C2(Cl)C1(Cl)Cl", "note": "(stereo not given)", "Potency": "inactive"}, {"compound": "O=NN(CCO)CCO", "Potency": "inactive"}, {"compound": "COP(=O)(OC)O/C(=C\\Cl)c1cc(Cl)c(Cl)cc1Cl", "Potency": "inactive"}, {"compound": "COc1ccc2c3c1O[C@H]1[C@H](O)CC[C@H]4[C@@H](C2)N(C)CC[C@@]341", "Potency": "inactive"}, {"compound": "NC1CCC(CC2CCC(N)CC2)CC1", "note": "(stereo not given)", "Potency": "inactive"}, {"compound": "CCN(CC)CCc1c[nH]c2ccccc12", "Potency": "inactive"}, {"compound": "C=CCOC(=O)c1ccccc1N", "Potency": "inactive"}, {"compound": "O=Cc1ccccc1", "Potency": "inactive"}, {"compound": "O=c1c2ccccc2c(=O)c2c1cc(Cl)c1[nH]c3c([nH]c12)c(Cl)cc1c(=O)c2ccccc2c(=O)c13", "Potency": "inactive"}, {"compound": "O=c1[nH]c(Cl)c(Cl)cc1Cl", "Potency": "inactive"}, {"compound": "C=C(C)C(=O)[O][Sn]([CH2]CCC)([CH2]CCC)[CH2]CCC", "Potency": "2.43 µM (active)"}, {"compound": "CC(C)[C@@H](Nc1ccc(C(F)(F)F)cc1Cl)C(=O)OC(C#N)c1cccc(Oc2ccccc2)c1", "note": "(stereo not given in full)", "Potency": "inactive"}, {"compound": "CCC[CH2][Sn]([CH2]CCC)([CH2]CCC)[CH2]CCC", "Potency": "61.1 µM (active)"}, {"compound": "CC(=O)[O-].CC(=O)[O-].CC(=O)[O-].[Sb+3]", "activity change, negative = cytotoxicity": "-0.0636% [at 3.27 µM]"}, {"compound": "BrCCCBr", "Potency": "inactive"}, {"compound": "C#CCO", "Potency": "inactive"}, {"compound": "Nc1ccc(N=Nc2ccccc2)cc1", "Potency": "36.4 µM (active)"}, {"compound": "CCCCn1cc[n+](C)c1", "note": "(tested in a mixture with another compound)", "Potency": "inactive"}, {"compound": "CN/C(=N\\[N+](=O)[O-])NCc1cnc(Cl)s1", "Potency": "inactive"}, {"compound": "COP(=S)(OC)Oc1nc(Cl)c(Cl)cc1Cl", "Potency": "inactive"}, {"compound": "CCOP(=O)(OCC)Oc1cc(C)nc(C(C)C)n1", "Potency": "inactive"}, {"compound": "CCCN", "Potency": "inactive"}, {"compound": "O=C(NC(=O)c1ccccc1Cl)Nc1ccc(OC(F)(F)F)cc1", "Potency": "inactive"}, {"compound": "CC(=O)C(Cl)C(=O)N(C)C", "note": "(stereo not given)", "Potency": "inactive"}, {"compound": "CC(=O)[O][Pb]([c]1ccccc1)([c]1ccccc1)[c]1ccccc1", "Potency": "10.9 µM (active)"}, {"compound": "CC(C)NCC(O)c1ccccc1Cl", "note": "(stereo not given)", "Potency": "inactive"}, {"compound": "CN", "Potency": "inactive"}, {"compound": "CCNS(=O)(=O)C(F)(F)C(F)(F)C(F)(F)C(F)(F)C(F)(F)C(F)(F)C(F)(F)C(F)(F)F", "Potency": "inactive"}, {"compound": "CCCCC/C=C\\C/C=C\\C/C=C\\C/C=C\\CCCC(=O)NCC(=O)O", "Potency": "inactive"}, {"compound": "CC(=O)[O-].CC(=O)[O-].O.O.O.[Pb+2]", "Potency": "inactive"}, {"compound": "C#CCC1=C(C)C(OC(=O)C2C(C=C(C)C)C2(C)C)CC1=O", "note": "(stereo not given)", "Potency": "inactive"}, {"compound": "C=CC(=C)C", "Potency": "inactive"}, {"compound": "CCOP(=S)(OCC)Oc1cc(C)nc(N(CC)CC)n1", "Potency": "inactive"}, {"compound": "CC(Cl)CCl", "note": "(stereo not given)", "Potency": "inactive"}, {"compound": "O=P(Cl)(Cl)Cl", "Potency": "inactive"}, {"compound": "C[N+]1(C)[C@@H]2CC[C@H]1CC(OC(=O)C(CO)c1ccccc1)C2", "note": "(stereo not given in full)", "Potency": "inactive"}, {"compound": "Cc1nn(-c2cc(NS(C)(=O)=O)c(Cl)cc2Cl)c(=O)n1C(F)F", "Potency": "inactive"}, {"compound": "CC(=O)[O-].CC(=O)[O-].CC(=O)[O-].[Cr+3]", "Potency": "inactive"}]}]}
